Assay outcomes from PubChem BioAssay.
A selection: hits, their analogues and other compounds. The true share with any hit is near 3.1%.
UBC13 inh = inhibitors of human UBC13 polyubiquitin chain formation; inhibition, % at 20 µM; AID 485273; 330,000 compounds, 0.47% hits; TR-FRET; P61088; in the data active = inhibition above about 45%, passing the limit was not always enough
Target sequence (P61088 whole entry, looked up): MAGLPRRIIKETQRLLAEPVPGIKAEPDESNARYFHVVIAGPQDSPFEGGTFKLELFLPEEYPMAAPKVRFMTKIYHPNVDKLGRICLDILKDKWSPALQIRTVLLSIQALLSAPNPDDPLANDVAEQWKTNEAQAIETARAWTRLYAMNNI
PREPL inhibitor = inhibits the human prolyl oligopeptidase-like enzyme; 320,000 compounds, 0.68% hits; AID 2751; recombinant PREPL, fluorescence polarization activity-based probe; inhibition, % at 5.96 µM;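 also: 0% = enzyme with DMSO and 100% = wells lacking enzyme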
MEKK2mut PB1 HTS = signal of MEK5 binding to mutant human MEKK2 PB1 domain; bead flow cytometry, Alexa488-MEK5 binding to MEKK2 mutant; AID 1530; percent response, % at 10 µM; 290,000 compounds, 0.35% hits; in the data active = percent response above about 24%, passing the limit was not always enough
MEKK2wt PB1 HTS = raises or lowers MEK5 binding to wildtype human MEKK2 PB1 domain | Q9Y2U5 | bead flow cytometry, Alexa488-MEK5 binding to MEKK2 WT; actives lie on both sides | binding response (% of control), % at 10 µM | 290,000 compounds, 1.1% hits | AID 1531; in the data active = binding response below about 67% or above about 130%
MEKK3 PB1 HTS = raises or lowers MEK5 binding to the human MEKK3 PB1 domain; bead-based flow cytometry, Alexa488-MEK5 binding to MEKK3; actives lie on both sides; 0 = blocked by unlabeled MEK5, 100 = vehicle; 290,000 compounds, 1.4% hits; Q99759; binding response (% of control), % at 10 µM; AID 1529;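 active = binding response more than 3 SD above or below the average of its plate-row segment, actives on both sides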;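 also: Alexa488 bead fluorescence after subtracting the streptavidin-only scavenger bead signal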
ATG4B inhibitor = blocks human ATG4B protease cleavage of LC3 substrate; Q9Y4P1; ATG4B cleavage of LC3-PLA2, NBD-HPC fluorescence, 1 h; inhibition, % at 8.33 µM; 340,000 compounds, 0.51% hits; AID 504462; in the data active = inhibition above about 40%
Target sequence (Q9Y4P1 whole entry, looked up): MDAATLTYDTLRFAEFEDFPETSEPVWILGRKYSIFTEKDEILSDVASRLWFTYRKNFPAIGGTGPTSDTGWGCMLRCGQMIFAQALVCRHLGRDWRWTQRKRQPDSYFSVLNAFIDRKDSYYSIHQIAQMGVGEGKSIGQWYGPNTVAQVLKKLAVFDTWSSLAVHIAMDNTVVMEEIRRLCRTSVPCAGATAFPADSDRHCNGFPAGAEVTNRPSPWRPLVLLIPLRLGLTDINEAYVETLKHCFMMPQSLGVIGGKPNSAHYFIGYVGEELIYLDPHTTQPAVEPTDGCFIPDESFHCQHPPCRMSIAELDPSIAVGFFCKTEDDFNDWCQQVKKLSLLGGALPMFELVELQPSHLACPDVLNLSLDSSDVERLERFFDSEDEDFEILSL
PREPL confirm = human PREPL inhibition, confirmation; shares compounds with PREPL inhibitor; recombinant PREPL, fluorescence polarization activity probe; 2,000 compounds, 67% hits; AID 2803; inhibition, % at 5.96 µM;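 also: 0% = protein with DMSO and 100% = wells lacking protein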
* = called active by the depositor; · = no result shown; [ ] = dose if it differs, or a comment. Rule as the data show it, unless noted: active = inhibition above about 43%; inactive = the rest.

SMILES	UBC13 inh	PREPL inhibitor	MEKK2mut PB1 HTS	MEKK2wt PB1 HTS	MEKK3 PB1 HTS	ATG4B inhibitor	PREPL confirm
COc1cccc(-n2cc(CNCc3cn(C)nc3-c3ccccc3F)cn2)c1	15	-7	8	113	105	-27	·
COc1ccc(-n2c(=S)[nH]c3cc(C(=O)Nc4ccc(C)c(F)c4)ccc3c2=O)c(OC)c1	2	-6	8	103	104	-7	·
COc1ccc(/C=C2\CCCc3c2nc2ccccc2c3C(=O)OCC(=O)c2c(N)n(C)c(=O)n(C)c2=O)cc1	-28	35	1	93	100	·	·
CCC(CO)Oc1cc(NCc2ccccc2)c2ncn(C(C)C)c2c1 (stereo not given)	2	39	·	·	·	0	·
O=C(Nc1cc(Cl)ccn1)C1(c2ccccc2)CC1(Cl)Cl (stereo not given)	4	-14	-2	99	101	19	·
O=C(C[C@H]1C/C=C\C[C@@H](Cc2ccc(F)cc2)C(=O)OC[C@H]2CCCN2C1=O)N[C@@H](CO)Cc1ccccc1	20	60*	·	·	·	-1	51*
CCCCCNC(=O)c1ccc2c(=O)[nH]c3c(C(=O)NCC4CCCO4)sc(=S)n3c2c1 (stereo not given)	-8	61*	-6	92	94	24	57*
COc1cccc(CNC(=O)Cn2ccc3cc(S(=O)(=O)N4CCC(C)CC4)ccc32)c1	-1	1	-5	101	100	-11	·
CCc1ccc(C2CC(c3ccc(Cl)cc3)n3nc(N)nc3N2)cc1 (stereo not given)	0	45*	2	98	100	-3	49*
COc1ccc2cc(-c3cc(C(=O)OCC(=O)NC4CCS(=O)(=O)C4)c4ccccc4n3)ccc2c1 (stereo not given)	·	46*	-2	93	96	18	37
CC(C)(C)n1cc(S(=O)(=O)c2ccccc2)[nH]c1=O	6	3	-4	99	102	4	·
COc1cc(NC(=O)CN2CCN(c3ccccc3F)CC2)c(C)cc1[N+](=O)[O-]	-10	55*	3	111	98	-11	69*
CCOc1ccccc1CN1CCN(Cc2[nH]c3ccccc3c2C)CC1CCO (stereo not given)	10	20	0	104	101	-10	·
Cc1cc(C)cc(OCCCCCNCCO)c1	7	1	8	105	103	-3	·
CCc1ccc(OC)c(S(=O)(=O)NCc2cccs2)c1	2	-3	·	·	·	1	·
CC(=O)Oc1cc(O)c2c(=O)c(OC(C)=O)c(-c3ccc(OC(C)=O)c(OC(C)=O)c3)oc2c1	0	44*	2	104	107	-25	20
Cc1ccc(C(=O)Oc2coc(CSc3nnc(NC(=O)c4cccs4)s3)cc2=O)cc1	-3	76*	-1	88	88	7	85*
COc1ccc2cc(C(=O)C3CCCN(C(=O)c4cccnc4)C3)ccc2c1 (stereo not given)	23	45*	3	103	102	24	39
C#CC(=O)N(c1cccc(OC)c1)C(C(=O)NC1CCCC1)c1cccs1 (stereo not given)	3	-1	2	101	98	-3	·
CCN1CCCC1CNC(=O)c1ccc2c(c1)NC(=O)/C(=C\c1ccc(OC)c(OC)c1)S2 (stereo not given)	23	56*	25*	153*[inhibitor]	91	0	61*
CC(=O)N1CCN(c2ccc(NC(=O)COc3ccc(Cl)cc3Cl)cc2)CC1	0	53*	2	93	104	-17	54*
O=C(NC1CCCC1)c1ccc2nc(-c3ccco3)c(-c3ccco3)nc2c1	-10	62*	·	·	·	21	34
CCc1noc(C)c1C(=O)N(CC(C)C)c1c(N)n(Cc2ccccc2)c(=O)[nH]c1=O	-2	·	·	·	·	10	·
Cc1sc(NC(=O)c2ccccc2)c(C(c2ccc(Cl)cc2)N2CCN(CCO)CC2)c1C (stereo not given)	31	48*	0	104	90	6	41
Cc1c(N)cccc1N	-3	50*	·	·	·	5	15
SMILES	UBC13 inh	PREPL inhibitor	MEKK2mut PB1 HTS	MEKK2wt PB1 HTS	MEKK3 PB1 HTS	ATG4B inhibitor	PREPL confirm
O=C(COc1ccccc1C(=O)N/N=C\c1ccc(O)c(O)c1)N/N=C/c1ccc(O)c(O)c1	11	83*	·	·	·	26	32
CNC(=S)N1N=C(c2ccc(C)cc2)CC1c1ccc(N(C)C)cc1 (stereo not given)	18	51*	-1	104	109	-3	57*
O=C1NC(c2cccc3ccccc23)Nc2ccccc21 (stereo not given)	·	·	·	·	·	4	·
C/C=C\C=C/C(=O)Nc1cccc(C2=NOC3(C2)C[C@H](C(N)=O)N(C(=O)c2ccc(OC)cc2)C3)c1 (stereo not given in full)	-25	-6	-13	91	98	-13	·
CCNc1cc(O)ccc1C	-17	70*	·	·	·	2	15
CCOC(=O)c1c(-c2ccc(-c3ccccc3)cc2)csc1NC(=O)C1C2CCC(O2)C1C(=O)O (stereo not given)	-14	51*	1	99	105	5	55*
CC(C)n1cnc2c(NCc3ccccc3)cc(N[C@H](C)CO)cc21	-29	61*	·	·	·	-22	22
Cc1ccc(CNC(=O)c2ccc3c(=O)[nH]c4c(C(=O)NCC5CCCO5)sc(=S)n4c3c2)cc1 (stereo not given)	-16	44*	4	104	104	21	46*
O=C(O)CCC(=O)N1CCN(c2ccccn2)CC1	2	44*	·	·	·	1	3
COc1ccc(C2=Nn3c(nnc3-c3ccccc3F)SC2)cc1OCC1CC1	27	56*	·	·	·	-24	-9
O=C(CCl)N1CCN(S(=O)(=O)Cc2ccccc2)CC1	-5	0	·	·	·	-2	·
N#Cc1ncc(Cc2ccccc2)nc1C#N	-3	52*	2	98	104	2	38
Clc1ccc(C=NNc2ccccn2)c(Cl)c1	·	·	·	·	·	2	·
CCN1CCN(c2ccc(S(=O)(=O)N3CCOCC3)cc2NC(=O)c2ccc(F)cc2Cl)CC1	-1	0	·	·	·	-5	·
Cc1ccc(/C(C#N)=C\c2ccc(N3CCOCC3)o2)cc1	-52	16	3	105	108	-12	·
Cn1c(N2CCOCC2)nc2c1c(=O)n(Cc1ccc(Cl)c(Cl)c1)c(=O)n2C	9	44*	7	102	105	-6	26
